Assay outcomes: PubChem BioAssay, several laboratories
p47phox inh – p47phox (human) inhibition. P14598. p47phox/p22phox peptide binding, fluorescence polarization, 2 h. inhibition, % at 24.7 µM. 220,000 compounds, 0.53% hits;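 active = inhibition above about 30%, limit read from the data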
Target sequence (P14598 whole entry, looked up): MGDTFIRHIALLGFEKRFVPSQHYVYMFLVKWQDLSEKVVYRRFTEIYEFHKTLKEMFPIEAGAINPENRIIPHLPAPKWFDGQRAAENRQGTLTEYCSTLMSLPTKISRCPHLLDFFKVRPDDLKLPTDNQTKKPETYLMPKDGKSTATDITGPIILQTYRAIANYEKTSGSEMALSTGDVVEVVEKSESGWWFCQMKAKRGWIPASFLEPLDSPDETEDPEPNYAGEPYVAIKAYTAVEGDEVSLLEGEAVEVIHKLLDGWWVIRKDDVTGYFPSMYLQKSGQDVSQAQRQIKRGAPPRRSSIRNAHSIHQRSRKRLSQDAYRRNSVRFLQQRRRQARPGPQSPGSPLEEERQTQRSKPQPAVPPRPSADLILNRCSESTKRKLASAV
HMGR II inh – blocks class II HMG-CoA reductase of Enterococcus faecalis | purified E. faecalis HMGR, NADPH absorbance 340 nm kinetic | inhibition, % at 10 µM | 190,000 compounds, 0.41% hits;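 active = inhibition above a set limit, the median over all tested compounds plus 3 SD, cut at about 9.5% in these data; inconclusive = no clear call, values can overlap the other calls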;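 also: enzyme runs in reverse so mevalonate oxidation gives rising NADPH absorbance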
dFosB act – activators of mouse delta FosB homodimer. P13346. purified delta FosB, TAMRA-CDK5 oligo fluorescence polarization; percent of positive-control signal above neutral wells. activation, % at 25 µM. 340,000 compounds, 0.99% hits;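 active = mean activation above about 17%, with every replicate also reaching it, limit read from the data, passing the limit was not always enough; inconclusive = only one of the two conditions met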
14-3-3 Bad inh – disrupts binding of bovine 14-3-3 zeta to phospho-Bad peptide | P63103 | TR-FRET 14-3-3zeta/Dy647-pBad peptide displacement, 1 h | inhibition, % at 21.7 µM | 220,000 compounds, 0.71% hits;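 active = inhibition above about 70%, limit read from the data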
Target sequence (P63103 whole entry, looked up): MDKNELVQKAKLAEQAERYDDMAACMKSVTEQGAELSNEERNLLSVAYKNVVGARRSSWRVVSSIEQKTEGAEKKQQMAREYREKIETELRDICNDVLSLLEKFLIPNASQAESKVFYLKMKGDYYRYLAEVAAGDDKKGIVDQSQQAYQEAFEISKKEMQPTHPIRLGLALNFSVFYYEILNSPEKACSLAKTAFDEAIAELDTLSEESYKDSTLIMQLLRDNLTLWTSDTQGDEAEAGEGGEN
Hits are given with their value; i = inactive; ? = inconclusive; nt = no result given; ! = not active in a repeat; [ ] = dose if it differs, or a comment. Sampled rows, rich in hits. Any-hit rate of the full collection: about 1.9%.

SMILES | p47phox inh | HMGR II inh | dFosB act | 14-3-3 Bad inh
CCOC(=O)C1CCN(C(=O)Nc2ccc(OCc3ccccc3)cc2)CC1 | 44 | nt | i | i
COc1ccc(S(=O)(=O)N2C(=O)/C(=C3\SC(N)=NC3=O)c3ccccc32)cc1 | i | nt | 24 | i
OCC1(Cc2ccccc2Cl)CCN(C/C=C/c2ccccc2)CC1 | i | i | i | i
C#CCOCCOCCOCCNc1nc(N2CCN(C(=O)[C@H](CCC(=O)O)n3cc(C(N)Cc4ccc(O)cc4)nn3)CC2)nc(N2CCN(C(=O)[C@H](CCCCN)n3cc(C(N)[C@H](C)CC)nn3)CC2)n1 (stereo partly drawn) | i | nt | nt | i
C=C1CSc2nc(=O)c3c(C)c(C)sc3n21 | i | i | i | i
CCOc1ccccc1NC(=O)Cn1nnc(C(=O)NCc2ccc3c(c2)OCO3)c1N | nt | nt | i | nt
CC(C)(C)Cc1nnc(NS(=O)(=O)c2ccccc2)s1 | i | 14.2 | i | i
CCS(=O)(=O)N1CCN(C(C)CCc2ccccc2)CC1 (stereo not drawn) | i | i | i | 70.1
O=C(Nc1nccs1)c1cccc(N2C(=O)c3cccc4c([N+](=O)[O-])ccc(c34)C2=O)c1 | i | i | i | 77[fluorescence artefact?]
COc1ccc(C(CNC(=O)c2cccc(S(=O)(=O)Nc3ccccc3OC)c2)N2CCCC2)cc1 (stereo not drawn) | nt | nt | i | nt
COC(=O)C(C)n1cnc2c(nnn2-c2ccc(OC)cc2)c1=O (stereo not drawn) | i | 14.1 | i | i
Nc1nonc1-n1nnc(C(=O)N/N=C/c2ccccc2Cl)c1CSc1ccccc1 | i | nt | nt | i
CCCN1C(=O)c2cc(C(=O)O)ccc2C1O (stereo not drawn) | i | i | i | 83
COc1ccc(C(=O)CCC(=O)Nc2cccc(Cl)c2)cc1 | i | i | i | i
CCOc1ccccc1N(C(=O)Nc1cccc(Cl)c1)C1=NC(C)CS1 (stereo not drawn) | 35 | i | i | i
O=C(COc1ccccc1C(=O)Nc1ccccc1)c1ccc(Br)cc1 | i | 10 | i | i
O=C(Nc1ccc(Cl)c(Cl)c1)c1ccncc1 | i | i | i | i
Cc1ccc(/C=N/Nc2ccccn2)s1 | nt | nt | i | nt
CC1(C)Cc2c(C#N)c(N)sc(=S)c2CS1 | 51.6 | i | i | i
COc1ccc(/C=C2\SC(=S)N(CC(=O)NC3C=CS(=O)(=O)C3)C2=O)cc1 (stereo not drawn) | nt | nt | 85.3 | nt
CCOC(=O)Cc1csc(NC(=O)CSc2nnnn2-c2ccc(C)c(C)c2)n1 | i | i | i | i
Cc1cccc2c1-c1sc(C(=O)N3CCCCC3)cc1CO2 | nt | nt | i | nt
CCOc1ccc2c(C)c(C(=O)O)oc2c1OCC | i | i | i | i
N#CCN1CCN(CC(=O)Nc2ccc(OCc3ccccc3)cc2)CC1 | i | i | i | i
Cc1c(NC2(c3nnnn3-c3ccc(Br)cc3)CCCCC2)c(=O)n(-c2ccccc2)n1C | i | 23 | i | i
SMILES | p47phox inh | HMGR II inh | dFosB act | 14-3-3 Bad inh
O=C(c1ccc2c(c1)OCO2)C1CCCN(Cc2ccc3nsnc3c2)C1 (stereo not drawn) | i | 10.7 | i | i
Cc1ccc(NC(=O)Cn2nnc(C(=O)NCc3cccs3)c2N)c(C)c1 | nt | nt | i | nt
Cc1ccc(O)c(N=Nc2nccs2)c1 | nt | nt | i | nt
Cc1nn(-c2ccccc2)c(N2CCCC2)c1/C=N/NC(=O)c1cc2ccccc2cc1O | i | i | i | i
COc1ccc(NC(=O)c2ccccc2NC(=O)c2ccco2)c(OC)c1 | i | i | i | i
O=C1NC(=O)/C(=C\c2ccc(O)cc2O)S1 | i | i | i | 87
CCOc1cc(NC(=O)C2CCCO2)c(OCC)cc1NC(C)=O (stereo not drawn) | 103 | i | i | i
CC(C)(C)NC(=O)/C(=C\c1ccco1)NC(=O)c1cccs1 | i | 11 | i | i
CCCNc1c(NS(=O)(=O)c2ccc(Br)cc2)c(=O)oc2ccccc12 | nt | nt | 45.7 | nt
COc1ccc(NC(=O)Cn2nnc(C(=O)NCc3ccco3)c2N)cc1 | nt | nt | i | nt
CCc1ccc(NC(=O)CC2C(=O)NCCN2C(=O)c2ccc(F)cc2)cc1 (stereo not drawn) | nt | nt | i | nt
COC(=O)Cn1c(=NC(=O)c2nc3ccccc3s2)sc2cc(S(C)(=O)=O)ccc21 | i | i | nt | i
Cc1cccc2c1-c1sc(C(=O)Nc3ccccc3N3CCN(C)CC3)cc1CO2 | i | nt | 26 | i
COc1cccc(CNC(=O)COC(=O)c2c(NC(C)=O)sc(C)c2C)c1 | nt | nt | i | nt
COCCn1c(=N)c(C(=O)NCc2ccco2)cc2c(=O)n3cc(C)ccc3nc21 | i | 17 | i | i
CCC(Sc1ccc2nnc(-c3ccc(F)cc3)n2n1)C(=O)OC (stereo not drawn) | i | i | i | i
O=C(c1cccn2c(=O)c3ccc(Cl)cc3nc12)N1CCN(Cc2ccc3c(c2)OCO3)CC1 | i | i | i | i
CC(C)N1CCc2c(sc(NC(=O)c3cc4cc([N+](=O)[O-])ccc4s3)c2C(N)=O)C1 | i | i | 48.2 | 95.5
O=c1oc(C2(O)CCCCC2)cc2ccc(-c3ccc4[nH]ccc4c3)cc12 | nt | nt | i | nt
CC(=O)Nc1ccc(S(=O)(=O)N2CCN(Cc3ccccn3)CC2)cc1 | i | i | i | 71
CC1CN(C(=O)CSc2nnc(-c3ccc(Cl)cc3)n2C)CC(C)O1 (stereo not drawn) | i | 12 | i | i
CN(Cc1ccccc1)C(=O)c1cccc(NC(=O)Cc2cccc(NC(=O)C3CCN(C(=O)C4CCC4)CC3)c2)c1 | nt | nt | i | nt
COC(=O)Cn1c2ccccc2c2nc(C)sc21 | i | i | i | i
COc1ccc(-n2nc3c(N4CCC(C(=O)NCc5ccccc5C)CC4)nnc(C)c3c2C)cc1 | nt | nt | 77 | nt
CCC(C)N1CCN(C(=O)c2cccs2)CC1 (stereo not drawn) | i | i | i | 70
SMILES | p47phox inh | HMGR II inh | dFosB act | 14-3-3 Bad inh
CCn1c(/C(C#N)=N/O)nc2ccccc21 | i | i | i | i
Cc1cc(C)c2c(N)c3cccc(C)c3nc2n1 | i | i | 49.3 | i
COc1cc(C)c(CNc2cccc(C)c2)cc1C | i | i | i | 72.9
CCCCn1c(N)c(N(CC(C)C)C(=O)CCCn2c(=O)oc3ccccc32)c(=O)[nH]c1=O | nt | nt | i | nt
Cc1cc(=O)oc2cc(OCC(=O)c3ccc4c(c3)NC(=O)CO4)ccc12 | 37 | i | i | 71
O=C(O)COc1ccccc1/C=N/NC(=O)CSc1nc2ccccc2s1 | i | nt | i | i
COc1ccc(Br)cc1CN1CCCC(C(=O)N2CCCCC2)C1 (stereo not drawn) | i | i | i | 73.2
CCCCNC(=O)c1onc(CSc2ccc(F)cc2)c1C(=O)NCCCC | i | nt | i | i
CC(C)CC(O)(CC(C)C)C(=O)NNc1ccccc1 | i | 15.4 | i | i
O=C(COc1ccc(Cl)cc1Cl)Nc1ccc(CN2CCCCC2)cc1 | 38 | i | i | i
O=C(c1ccc(Cl)cc1)n1c(NCc2ccccc2)n[nH]c1=S | i | i | i | 82
CCOc1ccc(Cn2c3ccc(OC)cc3c3nc4ccccc4nc32)cc1 | 43.5 | i | i | i
